Laboratory results from PubChem BioAssay (NCATS).
Results filed as inconclusive are left out. Entries that show only a call come without a potency. Active and inactive are the calls of the source. Calls follow the shape of the dose curve; as a rule, active = well fitted inhibition curve with a large enough effect; inconclusive = small, poorly fitted or top-dose-only effect; inactive = no such curve, though single readings can be large or run the other way.

The compounds below were run against Papain (Carica papaya) (UniProt P00784) (assay: Primary qHTS assay for inhibitors of the protease papain (AID 1645873;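 also: papain turnover of Z-FR-AMC read as the AMC fluorescence gain over 10 min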)). Conditions: papain Z-FR-AMC cleavage, AMC fluorescence; series mostly up to 49.8 µM.
Sequence of Papain (Carica papaya) (P00784 whole entry, looked up): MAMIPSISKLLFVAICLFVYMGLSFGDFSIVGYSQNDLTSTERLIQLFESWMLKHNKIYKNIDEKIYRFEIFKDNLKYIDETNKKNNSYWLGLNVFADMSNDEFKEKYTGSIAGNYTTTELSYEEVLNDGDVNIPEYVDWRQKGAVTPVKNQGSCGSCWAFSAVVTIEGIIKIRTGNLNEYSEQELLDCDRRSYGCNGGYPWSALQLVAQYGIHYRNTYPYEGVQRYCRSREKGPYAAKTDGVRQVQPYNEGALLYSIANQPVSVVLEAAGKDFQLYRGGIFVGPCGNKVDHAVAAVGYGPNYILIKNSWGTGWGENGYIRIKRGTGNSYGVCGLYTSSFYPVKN
In the case of `Cn1c(=O)c2[nH]c(-c3ccccc3)nc2n(C)c1=O`, the Potency was “inactive”. `CC1CN(S(=O)(=O)c2cccc3cnccc23)CCN1` (stereo unspecified) was tested, and the Potency was “inactive”. `O=c1cc(-c2ccccc2)oc2c(O)c(O)ccc12` was tested, and the Potency was “inactive”. For `CN(C)c1nc(N)c(C(=O)N=C(N)N)nc1Cl`, the Potency was “inactive”. For `C#C[C@]1(O)CC[C@H]2[C@@H]3CCC4=Cc5oncc5CC4(C)[C@H]3CCC21C` (stereo partly specified), the Potency was “inactive”. With `C=CC(N)CCC(=O)O` (stereo unspecified) the Potency was “inactive”. With `CCCC(CCC)C(=O)OC1CC2CCC(C1)[N+]2(C)C` (stereo unspecified) the Potency was “inactive”. With `Cc1ccc(S(=O)(=O)/C=C/C#N)cc1` the Potency was “inactive”. For `NC(=S)c1ccc[n+]([C@@H]2O[C@@H](COP(=O)([O-])OP(=O)(O)OC[C@H]3O[C@@H](n4cnc5c(N)ncnc54)[C@H](OP(=O)(O)O)[C@@H]3O)C(O)C2O)c1` (stereo partly specified), the Potency was “inactive”. For `C[C@@H](CN1CCC(Cc2ccccc2)CC1)[C@@H](O)c1ccc(O)cc1`, the Potency was “inactive”. With `CC[C@H]1OC(=O)[C@H](C)C(O[C@H]2C[C@@](C)(OC)[C@@H](O)[C@H](C)O2)[C@H](C)[C@@H](OC2O[C@H](C)C[C@H](N(C)C)[C@H]2O)[C@](C)(O)C[C@@H](C)CN(C)[C@H](C)[C@@H](O)[C@]1(C)O` (stereo partly specified) the Potency was “inactive”. In the case of `CC(=O)N[C@H](C(=O)O)C(C)(C)SN=O`, the Potency was “inactive”. `NCCCCCCCCCCN` was tested, and the Potency was “inactive”. With `CC(C)c1cccc(C(C)C)c1N1C(=O)c2ccc(O)cc2C1=O` the Potency was “inactive”. `O=C(NOCC1CC1)c1cc(Br)c(F)c(F)c1Nc1ccc(I)cc1Cl` was tested, and the Potency was “inactive”. In the case of `NC(=O)C1=CN(C2OC(COP(=O)(O)OP(=O)(O)OC[C@H]3O[C@@H](n4cnc5c(N)ncnc54)[C@H](OP(=O)(O)O)[C@@H]3O)C(O)C2O)C=CC1` (stereo partly specified), the Potency was “inactive”.
